Experimental data taken from ChEMBL document CHEMBL3988442, “University of Dundee, Small-Polar-MMV Screening Library” (2021).
Out of some 48,000 compounds screened, about 13,000 (27%) showed an effect of 50% or more. The list shows a part of the results.

Tested on: Wolbachia pipientis
Test: Anti-Wolbachia Cell-Based Screen
Assay type: functional
Parameters: scale not given: in the data most compounds retested in dose-response had high values
Settings: 5 µM

Row | Compound | Percent Effect [%]
1 | COc1cccc(C(=O)N2CCC3(CCC(=O)N(C(C)C)C3)CC2)c1C | -8.72
2 | COCCCN1CC2(CCCN(c3ncc(Cl)cc3F)C2)CCC1=O (stereo unspecified) | -2.307
3 | CS(=O)(=O)NCC1CCCCN1C(=O)c1ccsc1 (stereo unspecified) | -1.868
4 | O=C(CCOCc1ccccc1)N1CCCC1c1noc(C2CC2)n1 (stereo unspecified) | 14.67
5 | Cn1nc2c(cc1=O)CN(Cc1ccc(-n3cccn3)cc1)CC2 | 6.074
6 | COc1ccc(C(O)CNC(=O)Cn2ccc(=O)n(C)c2=O)cc1 (stereo unspecified) | 1.675
7 | c1cc(CN2CCc3c(CN4CCCC4)n[nH]c3C2)ccn1 | -1.373
8 | Cn1ccc(C(=O)N2CCC3(CCC(=O)N(C4CCCC4)C3)CC2)n1 | 5.203
9 | CCn1ncc2c1CN(CCc1cccc(Cl)c1)CC2COC.O=C(O)C(F)(F)F.O=C(O)C(F)(F)F (stereo unspecified) | 128.6
10 | Cn1cccc1C(=O)N1CCC(c2nnc(Cn3ccnc3)n2C)CC1 | 89.43
11 | CC1CCCCN1S(=O)(=O)NCc1cccnc1OC1CCCC1 (stereo unspecified) | 2.179
12 | Cc1cccc(CN2CCCC(O)(CNCc3cccc(F)c3)C2=O)c1 (stereo unspecified) | -1.044
13 | Cc1cc(NC(=O)CN2CCCC2c2noc(C(C)C)n2)n(C)n1 (stereo unspecified) | -5.63
14 | CCNC(=O)c1nnc2ccc(N3CCOCC3)cc2n1 | 17.66
15 | CO[C@H]1CN(C(=O)c2ccc(C)o2)[C@@H]2CCCO[C@H]12 | 2.722
16 | NC(=O)NC(=O)CCSCc1coc(-c2cccc(Cl)c2)n1 | 85.07
17 | CNc1nc(CNC(=O)Nc2ccc(OC(C)C)cc2C)cs1 | 3.504
18 | CN1CCOC(C)(C(=O)Nc2nccs2)C1 (stereo unspecified) | 89.7
19 | CCCC(Nc1c(C#N)c(=O)n(C)c(=O)n1C)c1ccc(F)cc1F (stereo unspecified) | -0.1424
20 | CNC(=O)Cc1ccc(-n2ccnc2-c2cccc(C(=O)O)c2)cc1 | -25.18
21 | CCCn1ncc(C(=O)N2CCN(C3CCSCC3)CC2)c1C | 7.373
22 | COCCN1C(=O)[C@H]2CC[C@@H]1CN(C(=O)COc1ccc(F)c(Cl)c1)C2 | 1.148
23 | Cc1nnc(NCC2(c3ccccc3)CC2)c(C#N)c1C | 14.48
24 | CN1CC[C@H](N(Cc2ccccc2)Cc2ccccc2)C[C@H](O)C1 | 97.14
25 | O=C(NCc1cccnc1)C1=NOC2(CCN(C(=O)N3CCCC3)C2)C1.O=C(O)C(F)(F)F (stereo unspecified) | -7.099
26 | Cc1nn(CCC#N)c(C)c1[C@@H]1C=C[C@@H](NCc2cccc(Cl)c2)C1 | -10.09

Row | Compound | Percent Effect [%]
27 | O=C(CN1CCOC(c2ccc(Cl)c(Cl)c2)C1)NCc1ccco1 (stereo unspecified) | -33.51
28 | COCCOCCNc1cncc(Br)c1 | -4.495
29 | O=C1CC(NS(=O)(=O)N2CCOCC2)CN1Cc1ccc(F)cc1 (stereo unspecified) | -0.715
30 | CCOC(=O)CC(C)NC(=O)c1cn(Cc2ccccc2F)nn1 (stereo unspecified) | -6.246
31 | N#Cc1ccc(OCCCN2CCOC(Cn3cncn3)C2)cc1 (stereo unspecified) | 94.1
32 | CC(C)C(=O)N1CCN(Cc2cc(-c3ccncc3)nn2C)CC1 | -9.87
33 | Cc1ccc(CNC(=O)Cn2ncc3c2c(C)nn3C)cc1 | 2.775
34 | Cc1ccc(C)c(C(NC2CCCC2)c2cccnc2)c1 (stereo unspecified) | -43.53
35 | Cc1csc(CN(C)S(=O)(=O)c2ccc(C)c(N(C)C)c2)n1 | 11.95
36 | CCS(=O)(=O)N1C[C@H]2CN(Cc3ccc(OC)cc3)C(=O)[C@H]2C1 | 106.9
37 | Cc1ccc(NC2CCN(C(=O)CCc3ccsc3)CC2)nn1 | 107.5
38 | O=C(O)CC[C@@H]1CN(c2ncccc2F)CC[C@@H]1N1CCOCC1 | 1.489
39 | CN1CCN(C(=O)c2cccn2C)Cc2cccnc21 | 105.6
40 | CCC1CN(C(=O)Nc2cnc3c(cnn3C(C)C)c2)CCO1 (stereo unspecified) | 6.429
41 | Cn1c(C(F)(F)F)nn(CCNC(=O)c2ccccn2)c1=O | -5.949
42 | CC1CN(C)CCN1C(=O)c1cnn(-c2ccc(Cl)cc2)c1 (stereo unspecified) | 3.844
43 | O=C(NCc1cccs1)C1CNCC12CCOCC2.O=C(O)C(F)(F)F (stereo unspecified) | 1.102
44 | CNC(=O)Cc1noc(-c2cc3c(s2)CCCC3)n1 | 9.229
45 | COc1cccc(CCNC(=O)CN2CCN(C)CC2C)c1 (stereo unspecified) | 5.841
46 | CN(Cc1nnc(C2CC2)n1C)C1CCN(CCS(C)(=O)=O)C1 (stereo unspecified) | -20.16
47 | CN(Cc1nc(C(F)(F)F)cs1)C(=O)CCc1cccnc1 | 99.2
48 | N#CCCN(C(=O)CCc1cccnc1)c1ccc2c(c1)OCCO2 | 88.06
49 | CCCc1n[nH]c(C2CN(C(=O)c3cc(C4CC4)on3)CCO2)n1 (stereo unspecified) | 114.4
50 | Cc1ccc(F)c(S(=O)(=O)NCc2cccc(C(=O)N3CCCC3)c2)c1 | 126.7
51 | Cc1nc(CNCc2cccnc2Oc2ccc(C)c(F)c2F)c[nH]1 | -6.11
52 | COc1ccc(C)cc1C(C)NS(=O)(=O)c1ccc2c(c1)CCC(=O)N2 (stereo unspecified) | -0.1201

Row | Compound | Percent Effect [%]
53 | CCCc1cc(NC(=O)c2cc(N3CCNC3=O)c(F)cc2F)n[nH]1 | -4.311
54 | CC(C)Cn1ccnc1CNC(=O)NC(C)(C)c1nccs1 | 4.874
55 | O=C1COC2(CCN(Cc3ccco3)CC2)CN1Cc1cccnc1 | 107.7
56 | CCNC(=O)N(Cc1ccoc1)C1CCCCC1 | -0.3193
57 | COc1cccc(Oc2nc(C)c(C(=O)O)s2)c1OC | 116.8
58 | CCC(CO)N(Cc1ccco1)C(=O)c1cccc(C)c1O (stereo unspecified) | -5.185
59 | COc1cc(CNC(=O)c2csc(Br)c2)ccn1 | 70.51
60 | CN(C)C1CCCN(C(=O)CCc2csc(N)n2)CC1 (stereo unspecified) | -10.57
61 | COCCNC(=O)c1cc2c(nc1O)CC(c1cccs1)CC2=O (stereo unspecified) | 7.497
62 | COc1ccc(CC(=O)N2CCCC2Cn2cccn2)cc1F (stereo unspecified) | 2.407
63 | COc1ccc2c(=O)n(CC3CCCCN3C)ccc2c1OC (stereo unspecified) | -25.61
64 | Cc1nc(CNC(C)c2ccc(OCC(=O)NC3CC3)cc2)cs1 (stereo unspecified) | 11.98
65 | COCCN(C(=O)c1ccn(-c2ccc(OC)cc2)n1)C(C)C(N)=O (stereo unspecified) | 143
66 | Cc1cc(CN(C)C(=O)CNS(=O)(=O)c2cccs2)no1 | -1.596
67 | CC(C)c1n[nH]c(C(=O)Nc2ccnn2C(C)C)c1Br | -14.02
68 | Cc1noc(C)c1CS(=O)(=O)CC(=O)NCCc1cccs1 | 0.1957
69 | Cc1noc(C(C)Nc2ccc3oc(C)nc3c2)n1 (stereo unspecified) | 8.533
70 | CNS(=O)(=O)CC(=O)N(C1CCCC1)C1CC1 | -5.548
71 | O=C(NCc1cnc2n1CCN(Cc1cccs1)C2)c1ccno1.O=C(O)C(F)(F)F | -34.76
72 | Cc1cnc(N2CCC3(CCCN(c4ncc(F)cn4)C3)C2)nc1 (stereo unspecified) | 103
73 | CC1CCN(C(CNC(=O)CCn2cccn2)c2cccs2)CC1 (stereo unspecified) | 3.155
74 | Cc1noc(CN(C)c2ccccc2)n1 | 0.05791
75 | CCn1ccnc1CN1CCN(c2nccc(OC)n2)CC1C (stereo unspecified) | -24.68
76 | CC(C)CN1C(=O)C2(CCN(Cc3cccs3)C2)c2ccccc21.O=C(O)C(F)(F)F (stereo unspecified) | 129.4
